Screening results: PubChem, National Center for Advancing Translational Sciences (NCATS)
HTT ATP protect – qHTS Multiplex Assay to Identify Dual Action Probes in a Cell Model of Huntington: Cytoprotection (ATP); PC12 HTT-Q103 induced, cytoprotection, ATP luminescence, 40 h; 230,000 tested, 0.14% active; AID 1471, 2008; Potency, µM (series often up to 56.4 µM), inactives show cytoprotection (ATP increase), actives largely listed as activators; further: potency means the concentration at half of the fitted maximal effect; % of control where 0% means no effect; nearly all actives have a fitted effect of over 45% in size
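Cells were plated at 1500 per well in phenol red-free DMEM with 5% equine and 5% calf serum. Tebufenozide (100 nM final) and compounds were added, then ATPlite reagent, and luminescence was read.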
IMPase Li inh – qHTS Assay for Identifying the Cell-Membrane Permeable IMPase Inhibitors: Potentiation with Lithium. CHO-M1 cells, IP1 TR-FRET (IP-One), carbachol + lithium. 210,000 tested, 0.35% active. Potency, µM (titrated, usually from 59.4 µM), for the others: top-dose activity, negative = IMPase inhibition, usual class: inhibitors;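 further: IP1 builds up when IMPase is blocked and the TR-FRET signal falls; potency means the concentration at half of the fitted maximal effect; plate controls were basal vehicle for no effect and high inhibitor control for full effect; nearly all actives have a fitted effect of over 50% in size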
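CHO-M1, 2000 cells/well, 16–30 h culture; cpd + low Li+, 30 min 37C; lysis with d2-IP1/Eu-anti-IP1 Ab, 10 min RT; TR-FRET 665/620 ratio and 620 channel; AC50 via Hill.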
HTT aggregate – qHTS Multiplex Assay to Identify Dual Action Probes in a Cell Model of Huntington: Aggregate Formation (GFP); PC12 HttQ103-GFP aggregates, Acumen cytometry, 40 h; Potency, µM (highest dose often 46.1 µM), for inactives: top-dose activity change, negative = inhibition, most hits filed as inhibitors; 220,000 tested, 1.1% active; AID 1688, 2009; further: potency means the concentration at half of the fitted maximal effect; on the % scale 0 is the no-effect control and ±100 the full control effect; nearly all actives have a fitted effect of over 60% in size
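Quantitative HTS on tebufenozide-induced (100 nM) PC12 cells stably expressing polyQ103 Huntingtin exon 1–GFP. Reduction of bright GFP aggregates, detected by laser scanning cytometry after lysis, identified actives across the titration.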
ALDH1A1 inh – qHTS Assay for Inhibitors of Aldehyde Dehydrogenase 1 (ALDH1A1). Purified ALDH1A1, NADH fluorescence, propionaldehyde substrate. Potency, µM (doses to about 75.3 µM), inactives show at the highest dose activity, negative = inhibition, hits mostly inhibitors. Aldehyde dehydrogenase 1A1 (Homo sapiens), P00352. 220,000 tested, 7.3% active; active means well fitted inhibition curve with a large enough effect, not every such curve was filed as active; inconclusive means small, poorly fitted or top-dose-only effect, or another doubt; inactive means no such curve, though single readings can be large or run the other way;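 further: potency means the concentration at half of the fitted maximal effect; plate controls were no enzyme wells and a reference inhibitor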
Target sequence (P00352 whole entry, looked up): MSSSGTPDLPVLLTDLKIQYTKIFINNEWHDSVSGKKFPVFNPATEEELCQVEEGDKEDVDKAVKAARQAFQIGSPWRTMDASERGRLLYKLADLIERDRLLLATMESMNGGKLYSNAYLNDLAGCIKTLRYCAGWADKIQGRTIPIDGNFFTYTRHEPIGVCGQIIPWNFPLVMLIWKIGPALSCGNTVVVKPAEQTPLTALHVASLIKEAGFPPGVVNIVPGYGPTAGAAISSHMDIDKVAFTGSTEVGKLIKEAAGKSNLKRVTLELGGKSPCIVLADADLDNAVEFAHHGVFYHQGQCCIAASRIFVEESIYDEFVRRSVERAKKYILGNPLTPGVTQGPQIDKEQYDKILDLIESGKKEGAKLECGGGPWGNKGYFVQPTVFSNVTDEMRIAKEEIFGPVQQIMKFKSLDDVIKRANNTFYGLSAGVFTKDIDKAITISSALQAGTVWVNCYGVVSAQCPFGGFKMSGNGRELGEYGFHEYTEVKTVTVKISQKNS
IMPase inh – qHTS Assay for Identifying the Cell-Membrane Permeable IMPase Inhibitors; inhibition (IP1 accumulation), % at 46.1 µM; 120,000 tested, under 10 active; CHO-M1 cells, IP1 accumulation, HTRF TR-FRET ratio; active means well fitted curve in the direction sought with a large enough effect in the signal ratio, not every such curve was filed as active; inconclusive means small, poorly fitted or top-dose-only effect, or a change in a side signal; inactive means no such curve, though single readings can be large or run the other way; the % refers to the signal ratio;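 further: cells stimulated with carbachol in lithium chloride buffer; plate controls were DMSO basal wells for no effect and reference inhibitor wells for full effect; higher means more IMPase inhibition seen as more IP1 and lower FRET ratio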
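Elevated IP1 in lysates lowers TR-FRET signal (665/620 ratio and 620 channel reported). Cells were CHO-M1, given carbachol (50 uM as added) plus 50mM LiCl, pH 7.4, 30 min, 37C; compounds titrated up to 46 uM; AC50 by Hill equation.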
HPGD block – qHTS Assay for Inhibitors of HPGD (15-Hydroxyprostaglandin Dehydrogenase); 15-hydroxyprostaglandin dehydrogenase [NAD(+)] (Homo sapiens), P15428; purified HPGD, NADH fluorescence kinetic, PGE2 substrate; Potency, µM, inactives show at the top dose activity change, negative = inhibition, hits mostly inhibitors; 150,000 tested, 4.3% active; AID 894, 2007; active means well fitted inhibition curve with a large enough effect, not every such curve was filed as active; inconclusive means small, poorly fitted or top-dose-only effect, or another doubt; inactive means no such curve, though single readings can be large or run the other way; further: potency means the concentration at half of the fitted maximal effect; on the % scale 0 is the no-effect control and ±100 the full control effect
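20 nM HPGD preincubated 15 min at room temperature with compound in 50 mM Tris-HCl pH 8, 0.01% Tween 20. Started with 1 mM NAD+ and 30 uM prostaglandin E2; NADH fluorescence (360/450 nm) read 5 times over 30-s intervals, last minus first.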
Active calls of the source: *; ? = inconclusive; · = not tested or not shown; [ ] = dose if it differs, or a comment. Rows were chosen to be rich in hits. Some 9.4% of all compounds tested hit in one or more screens of this group. Unless noted, the call rests on the fitted dose curve; in most records, active means well fitted curve in the direction sought with a large enough effect; inconclusive means small, poorly fitted or top-dose-only effect, or another doubt; inactive means no such curve, though single readings can be large; an effect the other way counts as inactive or inconclusive.

SMILES | HTT ATP protect | IMPase Li inh | HTT aggregate | ALDH1A1 inh | IMPase inh | HPGD block
Cc1ccc(O)c(-c2cc(C(=O)NCc3ccncc3)[nH]n2)c1 | -11.9% | 4.0%[38.3 µM] | 0.7% | -7.0% | 5.5 | 5.01µM*
O=C(N=C1c2ccccc2CN1c1ccc(F)cc1)c1ccc(Cl)nc1 | 14.6%[10 µM] | 12.1% | 5.6% | 28.2µM* | 11.6 | -7.3%
N#CC(C#N)=C1C=CC=CN1/C(=C\c1ccccc1Cl)C(=O)c1ccccc1 | · | 9.6% | ? | ? | · | 7.94µM*
N#Cc1cc2c(nc1SCc1ccccc1)CCCC2 | · | 15.8µM* | -11.8% | 16.0% | · | -21.5%
COC(=O)Nc1sc2c(c1C(N)=O)CCCCCC2 | 1.0% | 21.4%[38.3 µM] | 8.7% | 8.91µM* | -12.9 | 14.1µM*
O=C(Cc1ccccc1)NNC(=S)Nc1ccc(Cl)cc1 | · | -14.9% | 10.9% | 25.1µM* | · | -7.3%
O=C(Nc1ccc(Cl)c(Cl)c1)OCc1cncs1 | 6.2% | 12.8%[38.3 µM] | 11.2µM* | -0.1% | 2.1 | -39.3%
Cn1c(SCc2n[nH]c(=S)o2)nnc1-c1ccccc1 | · | -6.5% | 12.8% | 0.5% | · | -7.4%
Cc1ccc2[nH]cc(C(=O)NCc3cccs3)c(=O)c2c1 | -7.0%[1.9 µM] | 16.7% | -15.5% | 15.8µM* | 5.8 | -7.9%
c1ccc(CCNc2ncnc3nc[nH]c23)cc1 | -26.7%[0.074 µM] | 19.6%[38.3 µM] | 11.2µM* | 3.3% | -4.5 | -4.6%
COc1ccc(NC(=O)NCCN2C(=O)C3C4C=CC(C4)C3C2=O)cc1 (centres undefined) | -24.7% | 4.1% | 2.0% | ? | -4.0 | 2.3%
C=C1c2c(Cl)ccc(O)c2C(O)=C2C(=O)[C@@]3(O)C(O)=C(C(N)=O)C(=O)[C@@H](N(C)C)[C@@H]3[C@@H](O)[C@H]12 | ? | -8.5% | 9.7%[20.6 µM] | ? | 1.1[20.6 µM] | -21.2%
N#Cc1c(N)nc(SCC(=O)C23CC4CC(CC(C4)C2)C3)c(C#N)c1-c1ccc(Cl)cc1 | -43.6% | 3.55µM* | 21.4% | ? | -6.0 | ?
CSc1ccc(S(=O)(=O)Nc2ccc3c4c(cccc24)CC3)cc1 | -25.7% | 11.4%[38.3 µM] | ? | ? | 4.9 | -13.3%
N#Cc1c(-c2cccs2)cc(C2CC2)nc1SCC(N)=O | -6.6% | ? | -8.1% | ? | -27.4 | ?
COc1cccc(CNC(=O)Cc2ccc(Br)cc2)c1 | -10.6%[10 µM] | 2.2% | 6.3% | 10.1% | -12.5 | -10.7%
Cn1cnnc1SCC(=O)OCN1C(=O)c2ccccc2C1=O | -16.8% | 3.5%[38.3 µM] | -15.8% | -0.5% | -0.8 | -6.9%
C(=N\n1cnnc1)/c1cn(Cc2ccccc2)c2ccccc12 | 4.2% | -0.3%[38.3 µM] | 4.3% | 12.6µM* | 5.9 | -17.9%
COC1C(O)COC1/C=C/c1ccccc1 (centres undefined) | ? | · | · | -1.3%[13.5 µM] | · | ·
CCOc1ccc(Cc2nccc3cc(OCC)c(OCC)cc23)cc1OCC | -77.1% | 11.4% | -9.4%[20.6 µM] | 8.7% | 1.2[20.6 µM] | -15.1%
CCCCc1ccc(NC(=O)CC(C)C)cc1 | · | 5.1% | · | 3.1% | · | ·
Cc1cccc(C(=O)NC(=S)Nc2ccc(Cc3ccncc3)cc2)c1 | -47.1% | 16.7%[38.3 µM] | -8.6% | 20µM* | 6.9 | ?
CC(Oc1ccc(Cl)cc1Cl)C(=O)NN=C1CCN(C)CC1 (centres undefined) | · | -3.4% | -11.2% | 2.51µM* | · | -2.8%
Cc1cnc(CNc2ncnc3ccc(-c4ccoc4)cc23)cn1 | -31.6% | 8.8% | · | ? | · | ·
